Compounds without any hit were thinned out: in the full panel of roughly 83,000, 20% have a hit.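 The test compound was applied at a single concentration to cells in 96-well plates for 48 hours, and percent growth was recorded.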 Values without a mark were called inactive. Active and inactive are the calls of the source. Rule for the calls: active = growth percent below 10; inactive = the rest.

What all share (assay): NCI-60 one-dose screen, 48 h (100 = growth as untreated, 0 = no growth, -100 = all killed)
What all share (settings): 10 µM unless noted

The test system of experiment [1] is NCI-H23 lung.
Experiment [2] deals with NCI-H226 lung.
Experiment [3] has as its system NCI-H322M lung.
Experiment [4] has as its system HOP-62 NSCLC.
Experiment [5] deals with NCI-H460 lung.
The test system of experiment [6] is HOP-92 NSCLC.
The subject of experiment [7] is NCI-H522 lung.
In experiment [8] the test system is A549/ATCC NSCLC.
Experiment [9] concerns 786-0 renal.
Experiment [10] deals with COLO 205 colon.

For the compound `Cn1c(-c2c(N)n(CCCN3CCOCC3)c3nc(C#N)c(C#N)nc23)nc2ccccc21`, the growth in experiment [1] is 93.2%; in experiment [2], 89.7%; in experiment [3], 78.1%; in [4], 76.4%; in experiment [5] it was 106%; in experiment [6], -6.11% (active). The growth is 77.4% in experiment [7], 86.8% in experiment [8], 23.3% in [9] and 70% in experiment [10].
Regarding `CCOc1cccc(-c2nc(N)nc(Nc3ccccc3SSc3ccccc3Nc3nc(N)nc(-c4cccc(OCC)c4)n3)n2)c1`, the growth in experiment [1] is 43.8%; in experiment [2] it was 68%; in experiment [3] it was 85.1%; in experiment [4] it was -0.309% (active); in [5], 35.6%; in [6], 97.2%. In addition, the growth in experiment [7] is 90.8%; in experiment [8] it was -10.8% (active); in experiment [9], 84.9%; in experiment [10], 109%.
On to `N=C1C(c2nc3ccccc3s2)=C(O)CN1c1cc(Cl)cc(Cl)c1`, for which the growth in experiment [1] is 88.6%; in experiment [2], 102%; in experiment [3], 89.1%; in experiment [4], 62.2%; in experiment [5] it was 67.5%; in [6] it was -15.8% (active). Further, the growth is 86.5% in experiment [7], 71.4% in [8], 71.1% in experiment [9] and 90.6% in experiment [10].
Regarding `N#Cc1c(-c2cccc([N+](=O)[O-])c2)nc(SCC(=O)c2ccc(Cl)cc2)[nH]c1=O`, the growth in [1] is 98.5%; in experiment [2], 97.6%; in experiment [3], 96.8%; in [4] it was 87.4%; in [5], 108%; in experiment [6], 94.3%. Further, the growth was 88.8% in experiment [7], 101% in experiment [8], 96.7% in experiment [9] and 103% in experiment [10].
Consider `Cc1ccc(C(=O)/C(=C\c2ccc([N+](=O)[O-])cc2)S(=O)Cc2ccc(Cl)cc2)cc1` (stereo not given), for which the growth in experiment [1] was 41%; in [2], 66.4%; in experiment [3] it was 80.3%; in experiment [4], 46.7%; in experiment [5] it was 30%; in experiment [6] it was 64.8%. Moreover, the growth in [7] was -5.71% (active); in [8], 84.1%; in [9], -52.4% (active); in [10], 20.7%.
Consider `COc1cc(C2=NN(C(C)=O)C(c3cc(OC)c(OC)c(OC)c3)C2)ccc1O` (stereo not given), for which the growth is 29.5% in experiment [1]; 38.5% in [2]; 35.2% in [3]; 32.8% in [4]; -6.58% (active) in experiment [5]; 48.5% in experiment [6]. The growth in [7] is -33.8% (active); in experiment [8], 21.7%; in [9], 17.9%; in experiment [10] it was -17.2% (active).
Regarding `COc1cc(CC(=O)n2ncc3ccc(N)cc32)cc(OC)c1OC`, the growth is 91.4% in experiment [1]; 94.9% in [2]; 88.5% in experiment [3]; 94.8% in [4]; 102% in experiment [5]; 99% in experiment [6]. Further, the growth in [7] was 85.6%; in [8], 98.9%; in experiment [9], 97.5%; in [10], 109%.
As for `CC(=O)c1ccc(NS(=O)(=O)c2cccc(C(=O)Nc3ccc(Br)cc3)c2)cc1`, the growth in [1] is 36.4% [25 µM]; in [2], 43% [25 µM]; in [3], 89% [25 µM]; in [4] it was 82% [25 µM]; in experiment [5] it was 75.7% [25 µM]; in [6] it was 47.7% [25 µM]. Also, the growth in experiment [7] was 46.4% [25 µM]; in experiment [8] it was 61.9% [25 µM]; in [9] it was 58.7% [25 µM]; in experiment [10] it was 77.7% [25 µM].
With `COC(=O)C(CC=O)C(=O)C(=O)Nc1cccc(C(F)(F)F)c1` (stereo not given), the growth in [1] was 101%; in [2] it was 98.7%; in experiment [3], 97.3%; in [4] it was 82.2%; in [5] it was 98.6%; in experiment [6] it was 95.1%. For the same compound, the growth in [7] is 87.2%; in experiment [8], 78.1%; in [9], 107%; in experiment [10], 110%.
Take `CN(C)CCn1c2ccc(Br)cc2c2nc3ccccc3nc21`: the growth in experiment [1] was 36.1%; in experiment [2], 41.9%; in experiment [3], 35.2%; in experiment [4], 25.1%; in experiment [5] it was 12.6%; in experiment [6], 49.6%. Moreover, the growth was 29.8% in experiment [7], 17.4% in experiment [8], 33.7% in experiment [9] and 9.69% (active) in experiment [10].
As to `COc1ccc(NC(=O)c2cc(NCc3cc(O)ccc3O)ccc2O)cc1`, the growth in [1] was 90.4%; in experiment [2], 97%; in [3], 91.1%; in [4] it was 101%; in [5] it was 87.2%; in experiment [6], 106%. The growth was -0.814% (active) in experiment [7], 78.7% in experiment [8], 107% in experiment [9] and 113% in [10].
`Cc1cc2nc3c4ccc(Br)cc4n(CCN(C)C)c3nc2cc1C`: the growth in experiment [1] is 14.8%; in experiment [2], 1.57% (active); in experiment [3], 18.9%; in experiment [4] it was 16%; in experiment [5], 2.47% (active); in experiment [6], 34.8%. For the same compound, the growth in [7] is -1.24% (active); in experiment [8] it was 5.41% (active); in experiment [9], 23.2%; in experiment [10] it was -8% (active).
Take `CCN(CC)c1ccc(/C=N/NC(=O)CSc2nc3ccccc3c(=O)n2CCc2ccc(S(N)(=O)=O)cc2)c(O)c1`: the growth in [1] was 33.9%; in experiment [2] it was 37.9%; in experiment [3], 29.4%; in experiment [4] it was 30.4%; in experiment [5] it was 12.8%; in experiment [6], 46.8%. Moreover, the growth is -14.6% (active) in [7], 25.4% in experiment [8], 49.5% in [9] and 1.47% (active) in experiment [10].

Values taken from PubChem BioAssay (NCI).
